Drawing on PubChem BioAssay AID720697 (Broad Institute, 2013), this text covers outcome for 13 compounds.

Measured potencies and affinities stand elsewhere. Records with an inconclusive call do not appear. Activity calls are given as the source filed them.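 The calls were made as follows: active = signal loss with fitted half-maximal concentration at or below twice the top valid tested dose in every test run; inconclusive = runs disagree, flat 30 to 70% signal loss, or poor fit; inactive = all runs flat, opposite direction, or potency beyond limit.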

This test can be described thus: HEK293T cytotoxicity, dose response, cytotoxicity control for miR-122 modulator project, cell-based, inhibitor set, cherry-pick, set 2 (AID 720697). The conditions noted are these: HEK293T viability, CellTiter-Glo luminescence, 48 h; series mostly up to 26 µM. For orientation: Cellular ATP, detected with luciferase, serves as a proxy for viable cell number.
Take `CC(C)C(=O)Nc1ccc2c(c1)C(=O)N(C)[C@@H]1CC[C@H](CC(=O)NCC3CC3)O[C@H]1CO2`: the compound was called inactive. As to `CO[C@@H]1CN(C)C(=O)c2ccc(NC(=O)Nc3ccc(C(F)(F)F)cc3)cc2OC[C@H](C)NC[C@H]1C`, the outcome was inactive.

For the compound `CN1C(=O)c2cc(NS(=O)(=O)c3ccc(Cl)cc3)ccc2OC[C@@H]2O[C@H](CC(=O)N3CCc4ccccc4C3)CC[C@H]21`, the call was inactive.

On to `CNC(=O)C[C@H]1CC[C@@H]2[C@H](COc3ccc(NC(=O)Nc4cccc(F)c4)cc3C(=O)N2C)O1`, for which the compound was called inactive. The result for `COC(=O)C[C@H]1CC[C@@H]2[C@H](COc3ccc(NC(=O)c4cccs4)cc3C(=O)N2C)O1` reads “inactive”. In the case of `COCC(=O)N(C[C@@H]1[C@@H](c2ccccc2)[C@H](CO)N1C(=O)NC(C)C)C(C)C`, the call was inactive. `CCN(C[C@@H]1[C@@H](c2ccccc2)[C@@H](CO)N1S(C)(=O)=O)C(=O)C1CC1`: the outcome was inactive. As to `CCOc1cc(C(=O)NC(C)COC)cc(OCC)c1OCC` (stereo not drawn), the outcome was inactive. Turning to `CCCNC(=O)C[C@@H]1CC[C@H]2[C@H](COc3ccc(NC(=O)c4ccc(C(F)(F)F)cc4)cc3C(=O)N2C)O1`, the outcome was inactive.

Turning to `O=C(COC(=O)c1ccccc1)Nc1cc(Cl)ccc1Oc1ccccc1`, the outcome was inactive.

As to `COCC(=O)Nc1ccc2c(c1)C(=O)N(C)[C@H]1CC[C@@H](CC(=O)NC3CCCC3)O[C@H]1CO2`, the compound was called inactive. Take `c1cnc(N2CCN(Cc3c[nH]c4ccccc34)CC2)nc1`: the outcome was inactive. On to `CN[C@H]1C[C@H]2c3[nH]c4ccc(-c5ccc(OC)cc5)cc4c3CCN2C(=O)[C@H]1[C@H](C)O`, for which the call was inactive.
